Compounds without any hit were thinned out: in the full panel of roughly 83,000, 20% have a hit.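 Assay: single dose, 48 h. Readout: percent growth (0 = no net growth; negative = cell death). Active: <10.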 Values without a mark were called inactive. Calls of active or inactive are those of the source.
The compounds below were run on SK-MEL-5 melanoma (assay: NCI-60 one-dose screen, 48 h (100 = growth as untreated, 0 = no growth, -100 = all killed)). Conditions: 10 µM unless noted.

Row | SMILES | growth
1 | CC(=O)CCC(=O)OCc1cc(=O)c(O)co1 | 105%
2 | O=C(c1nc2ccccc2[nH]1)C1C(c2ccc(Cl)cc2)C2CC3CCCC[C@H]3N2[C@@]12C(=O)Nc1cc(Cl)ccc12 (stereo partly drawn) | 50.1%
3 | COc1cccc(-c2nc3occn3c2-c2ccnc(NCCNS(=O)(=O)c3cccc4ccccc34)n2)c1 | 98.8%
4 | COc1cc(-c2n/c(=C\c3c(O)[nH]c4ccc(Cl)cc34)cc3c2=Nc2ccccc2-3)ccc1F | 27.6%
5 | NNC(=O)c1ccc(-n2nc(-c3ccccc3)c3ccccc32)cc1 | 84.5%
6 | O=C1Nc2cc(-c3cccc(O)c3)ccc2/C1=C/c1ccc[nH]1 | 6.19% (active)
7 | COc1cccc(/C=N/NC(=O)c2cnn3c2NC(c2ccccc2)C3)c1Oc1ccccc1 (stereo not drawn) | 73%
8 | S=c1cc(S)c2cc(Br)ccc2[nH]1 | 89%
9 | O=C(NCCc1ccccc1)Nc1ccc2cc3ccc(NC(=O)NCCc4ccccc4)cc3nc2c1 | 60.9%
10 | CCN(CC)CCCC(C)Nc1cc(O)cc2cccnc12 (stereo not drawn) | 116%
11 | CCOC(=O)C1=C(C)NC(SCc2cc(=O)oc3ccc(F)cc23)=N[C@@H]1c1cccc2ccccc12 | 99.9%
12 | COc1ccc(C(=O)c2cc(OC)c(OC)c(OC)c2)cc1O | -59.7% (active)
13 | CCCOC(=O)N[C@H]1CCc2c(Cl)c(OC)c(OC)c(OC)c2-c2ccc(SC)c(=O)cc21 | -10.3% (active)
14 | Cc1ccc(/C=N/NC(=O)CSc2nc3ccccc3c(=O)n2Cc2ccc(S(N)(=O)=O)cc2)cc1 | 74.4%
15 | O=C(CCN1CCCC1)Nc1ccc2c(NCCCCc3ccccc3)c3ccccc3nc2c1 | -30.9% (active)
16 | CSc1nc2sc3cccc(Cl)c3n2c(=N)c1C#N | 95.4%
17 | C#CCNC(=O)c1cccc2c1cc(C)n2-c1nc2c(c(NCc3ccccc3)n1)CCCC2 | -94.3% (active)
18 | Cc1ccc(S(=O)(=O)NNC(=O)/C(=C\c2ccc(Cl)cc2)c2nc3ccccc3s2)cc1 | 94.9%
19 | O=[N+]([O-])CC(c1ccccc1)c1c[nH]c2ccccc12 (stereo not drawn) | 50.9%

Row | SMILES | growth
20 | Nc1nc(Nc2ccccc2SSc2ccccc2Nc2nc(N)nc(-c3ccc(C(F)(F)F)cc3)n2)nc(-c2ccc(C(F)(F)F)cc2)n1 | 88.9%
21 | CCCCCC(=O)Oc1ccc(/C(=C(\C)c2ccccc2)c2ccc(OCCN3CCCCC3)cc2)cc1 | 83.9%
22 | C/C(=N\Nc1cc(C)nc2ccc(Br)cc12)c1ccc([N+](=O)[O-])cc1 | 92.3%
23 | COc1cccc(-c2ccc3c(c2)NC(=O)/C3=C\c2ccc[nH]2)c1 | 11%
24 | CCC(=O)Oc1ccc(/C(=C(\C)c2ccccc2)c2ccc(OCCN3CCCCC3)cc2)cc1 | 82.5%
25 | COc1cc(CC(=O)c2ccc(O)c(OC)c2)ccc1O | 101%
26 | Brc1ccc2[nH]cc(-c3cncn3CCc3ccccc3)c2c1 | 10.4%
27 | CCNC(=O)Oc1ccc(/C(=C(\C)c2ccccc2)c2ccc(OCCCN(C)C)cc2)cc1 | 80.9%
28 | O=C(/C=C/c1ccc(F)cc1)c1ccc(NC(=O)N2CCN(c3cc4c(cc3F)c(=O)c(C(=O)O)cn4C3CC3)CC2)cc1 | 96.8%
29 | O=S(=O)(NCCNc1nccc(-c2c(-c3cccc(O)c3)nc3occn23)n1)c1ccccc1 | 33.7%
30 | COc1ccc(C(=O)c2cc(C)c(OC)c(C)c2)c(OC)c1N(C(=O)CCl)C(=O)CCl | -9.39% (active)
31 | O=C(/C=C/c1ccc[nH]1)c1ccc(-n2ccc(C(F)(F)F)n2)c(F)c1 | 97.6%
32 | COc1ccc(C(=O)C2C(C#N)C(C#N)C3c4ccccc4C=CN23)cc1 (stereo not drawn) | 84.2%
33 | c1ccc(-c2cn3c(ccc4ccccc43)n2)cc1 | 27.4%
34 | CNC(=O)c1cccc(Cn2nc(C)c(NC(=O)c3ccc(COc4ccc(C(F)(F)F)cc4C)cc3)c2C)n1 | -6.19% (active)
35 | COc1ccc(OC)c(-c2cc(-c3ccc(Cl)cc3)c3c(N)c(C(=O)c4ccc(Cl)cc4)sc3n2)c1 | 107%
36 | CCCOc1ccc(/C=N/Nc2cc(C)nc3ccc(Cl)cc23)cc1 | 79.9%
37 | O=C(Cc1ccccc1)NNc1nc(Cl)nc(N2CCN(C(c3ccccc3)c3ccccc3)CC2)n1 | 99.8%
38 | C#CCNC(=O)[C@H](Cc1ccccc1)NC(=O)[C@]12CC[C@@H](C(=C)C)[C@@H]1[C@H]1CC[C@@H]3[C@@]4(C)CCC(=O)C(C)(C)[C@@H]4CC[C@@]3(C)[C@]1(C)CC2 | 78.2%
